# Tested on: XIP peptide (Xip251-270)
# Experiment: compounds binding XIP fragment 251-270 – biochemical, small-molecule microarray, fluorescence 635/667 nm, 0.5 µg/mL protein, primary screen (AID 1183)
# Details: fluorescence 635 nm, higher = more signal
row,Structure (SMILES),composite z-score
1,O=C1O[C@H](c2ccccc2)[C@H](c2ccccc2)N2[C@H]1[C@@H](C(=O)Nc1nc3ccccc3s1)[C@]1(C(=O)Nc3ccc(C#CC4(O)CCCCCC4)cc31)[C@H]2c1ccc(O)cc1,0.844
2,CCCC=C(CCC)[C@@H](NS(=O)(=O)c1cccc(C(F)(F)F)c1)c1ccc(C(=O)OC)cc1,0.377
3,C=CC[C@@]1(C(=O)NCC(O)CO)N=C(c2ccc(OCCCO)cc2)O[C@@H]1c1ccccc1CN=[N+]=[N-] (stereo partly specified),-0.105
4,Cc1ccccc1C(O)C1C=CC2C(=O)N(c3ccccc3)C(=O)C2N1Nc1ccc(C#N)cc1 (stereo unspecified),0.761
5,O=C1O[C@H](c2ccccc2)[C@H](c2ccccc2)N2[C@H]1[C@@H](C(=O)Nc1nc3ccccc3s1)[C@]1(C(=O)Nc3ccc(C#CC4=CCCCC4)cc31)[C@H]2c1ccccc1OCCO,0.0555
6,CCCNC(=O)[C@@H]1c2ccccc2C(=O)N(Cc2cc(F)cc(C(F)(F)F)c2)[C@H]1c1ccc(CO)cc1,0.801
7,COc1ccc(NN2C(C(O)c3cc(OC)c(OC)c(OC)c3)C=CC3C(=O)N(C4CCCCC4)C(=O)C32)cc1 (stereo unspecified),0.758
8,CCOC(=O)C[C@H]1[C@H](OC(=O)c2cc3ccccc3oc2=O)[C@@H](NC(=O)c2ccc3ccccc3c2)c2cc(OCCCO)ccc2N1C(=O)c1ccc2ccccc2n1,-0.333
9,O=C(NCc1ccccc1)c1ccc(Br)cc1[N+](=O)[O-],0.0871
10,COc1ccc([Si](C)(C)[C@@H]2[C@@H](CCO)O[C@]3(C(=O)N(Cc4ccc(NC(=O)[C@H](C)O)cc4)c4ccccc43)[C@H]2C)cc1,0.752
11,COC(=O)C(CC#Cc1ccc2c(c1)[C@]1(C(=O)N2)[C@H](C(=O)N2CCCCCCC2)[C@H]2C(=O)O[C@H](c3ccccc3)[C@H](c3ccccc3)N2[C@@H]1c1ccc(O)cc1)C(=O)OC,0.459
12,CCOC(=O)C[C@H]1[C@H](OC(=O)Cc2ccc3c(c2)OCO3)[C@@H](NC(=O)c2ccc3ccccc3c2)c2cc(OCCCO)ccc2N1C(=O)Cc1ccc(OC)cc1,0.737
13,COC(=O)[C@@]1(Cc2ccccc2N=[N+]=[N-])N=C(c2ccc(OCCCO)cc2)O[C@H]1c1ccccc1CN=[N+]=[N-],0.82
14,O=C1OCC=C[C@H]2OC34C=CCN(Cc5ccccc5)C(=O)[C@H]3N(CCCCCO)C(=O)[C@@H]4[C@@H]12 (stereo partly specified),-0.85
15,Cc1ccc(S(=O)(=O)N2[C@@H](c3ccccc3)C(C(=O)O)=CC[C@H]2c2ccccc2)cc1,0.0514
16,C=CC[C@@]1(C(=O)N2CCOCC2)N=C(c2ccc(OCCCO)cc2)O[C@@H]1c1ccccc1,-0.526
17,[N-]=[N+]=NCc1ccccc1C[C@]1(C(N)=O)N=C(c2ccc(OCCCO)cc2)O[C@H]1c1ccccc1CN=[N+]=[N-],-0.285
18,COCCCNC(=O)[C@@H]1c2ccccc2C(=O)N(CC23CC4CC(CC(C4)C2)C3)[C@H]1c1ccc(CO)cc1,-0.518

row,Structure (SMILES),composite z-score
1,Cc1ccc(N2C(=O)c3ccccc3[C@@H](C(=O)NCc3ccccc3)[C@@H]2c2ccc(CO)cc2)nc1,-0.98
2,O=C(CS)NCCCCCNC(=O)[C@H]1C[C@H]2C(=O)N3CCC[C@H]3C(=O)N2[C@H]1c1ccc(O)cc1,-1.02
3,CC(C)[Si]1(C(C)C)OCc2cc(C3CC3)nc(-c3ccccc3)c21,0.939
4,COCC(=C=CC[C@H](O)c1ccc(OCCO)cc1)C[C@H](O)c1ccccn1,-0.246
5,C=CCNC(=O)[C@H]1[C@@H]2C(=O)O[C@@H](c3ccccc3)[C@@H](c3ccccc3)N2[C@@H](c2ccccc2OCCO)[C@]12C(=O)N(C(=O)OCCOC)c1ccc(C#CCC(C(=O)OC)C(=O)OC)cc12,0.818
6,COC(=O)[C@H]1[C@@H]2COc3ccccc3[C@H]2N[C@H]1C(=O)OC,0.522
7,C=CC[C@]1(C(=O)N2CCCCC2)N=C(c2ccc(OCCCO)cc2)O[C@H]1c1ccccc1N=[N+]=[N-],0.851
8,C=CCNC(=O)[C@@H]1[C@H]2C(=O)O[C@H](c3ccccc3)[C@H](c3ccccc3)N2[C@H](c2ccc(OCCO)cc2)[C@@]12C(=O)N(C(=O)OCCOC)c1ccc(C#CC3(O)CCCCCC3)cc12,0.675
9,N#Cc1ccc(NN2C(C(O)c3ccc(I)cc3)C=CC3C(=O)N(c4ccccc4)C(=O)C32)cc1 (stereo unspecified),0.464
10,[N-]=[N+]=NCc1ccccc1[C@H]1OC(c2ccc(OCCCO)cc2)=N[C@@]1(Cc1ccccc1N=[N+]=[N-])C(=O)NCc1ccccc1,0.649
11,NC(=O)[C@H]1[C@@H]2C(=O)O[C@@H](c3ccccc3)[C@@H](c3ccccc3)N2[C@@H](c2ccc(O)cc2)[C@]12C(=O)Nc1ccc(C#CCCO)cc12,-0.413
12,CO[C@H]1O[C@H](CO)[C@@H](OC(=O)CCc2ccccc2)[C@@H]2OC(=O)[C@H](Cc3cccc(Br)c3)C/C=C/C[C@@H](Cc3cccc(Br)c3)C(=O)O[C@@H]12,-0.107
13,CCC1=C2CN(Cc3ccccc3Br)[C@@H]([C@@H](O)Cc3ccccc3)C2C=CCC1 (stereo partly specified),0.509
14,CC[C@@H]1C=C(C(=O)O)[C@H](c2ccccc2)N1S(=O)(=O)c1ccc([N+](=O)[O-])cc1,0.729
15,[N-]=[N+]=NCc1ccccc1C[C@]1(C(=O)N2CCCCC2)N=C(c2ccc(OCCCO)cc2)O[C@H]1c1ccccc1CN=[N+]=[N-],0.811
16,C=CC[C@]1(C(=O)OC)N=C(c2ccc(OCCCO)cc2)O[C@H]1c1ccccc1CN=[N+]=[N-],-0.239
17,C=C[C@H](OC)[C@@H](OC(=O)Nc1ccc(SC)cc1)c1ccc(O)c(F)c1,0.719
18,O=C1C2C=CC(C(O)C(c3ccccc3)c3ccccc3)N(Nc3ccc([N+](=O)[O-])cc3)C2C(=O)N1c1ccccc1 (stereo unspecified),0.747

# From PubChem BioAssay
